The list is not random: actives were taken first. Their share in the collection is about 3.2%.
Mtb UGM inh: Mtb UDP-galactopyranose mutase inhibition | P9WIQ1 | purified UGM, fluorescence polarization probe displacement | inhibition, % at 10 µM | 320,000 compounds, 0.06% hits | AID 504406; in the data active means inhibition above about 10%, passing the limit was not always enough
SSB-PriA inh: K. pneumoniae PriA-SSBct interaction inhibition | inhibition, % at 33 µM | 430,000 compounds, 0.6% hits | AlphaScreen SSBct-PriA binding, biotinylated peptide | AID 1272365; in the data active means inhibition mostly above about 37%, no sharp cut-off; inactive means mostly below about 20%
Rv3671c protease: inhibitors of M. tuberculosis serine protease Rv3671c. inhibition, % at 5.96 µM. 320,000 compounds, 0.048% hits. P9WHR9. AID 2606; in the data active means inhibition above about 38%;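 further: extracellular domain of Rv3671c used as enzyme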
GDH-TPI counter-1: inhibits GDH-TPI coupling enzymes, artifact for Mtb FBA screen | GDH-TPI coupled enzyme counterscreen, NADH absorbance | inhibition, % at 4.8 µM | 360,000 compounds, 1.2% hits; in the data active means inhibition above about 30%
Mtb betalactam: beta-lactam sensitization of Mtb H37Rv. M. tuberculosis H37Rv growth with meropenem, percent inhibition. inhibition, % at 25 µM. 330,000 compounds, 0.27% hits. AID 434955;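 further: growth measured after seven days incubation then overnight dye step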
Mtb FBA inh: Mtb fructose-bisphosphate aldolase inhibition; purified M. tuberculosis FBA, fluorescence read-out; P9WQA3; 360,000 compounds, 2.3% hits; inhibition, % at 1 µM; in the data active means inhibition above about 27%
Target sequence (P9WQA3 whole entry, looked up): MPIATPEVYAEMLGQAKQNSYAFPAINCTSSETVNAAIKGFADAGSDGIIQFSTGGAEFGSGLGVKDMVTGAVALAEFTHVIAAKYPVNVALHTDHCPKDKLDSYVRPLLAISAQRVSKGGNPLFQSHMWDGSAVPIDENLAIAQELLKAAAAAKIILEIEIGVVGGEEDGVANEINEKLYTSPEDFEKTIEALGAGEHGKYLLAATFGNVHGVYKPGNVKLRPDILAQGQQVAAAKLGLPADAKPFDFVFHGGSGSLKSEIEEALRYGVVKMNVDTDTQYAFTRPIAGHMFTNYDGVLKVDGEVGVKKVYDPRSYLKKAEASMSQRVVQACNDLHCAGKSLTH
Mtb FBA confirm: Mtb FBA inhibition, confirmed | 5,600 compounds, 78% hits | inhibition, % at 1 µM | shares compounds with Mtb FBA inh | AID 651616 | purified M. tuberculosis FBA, fluorescence read-out; in the data active means inhibition above about 27%
GDH-TPI counter-2: GDH-TPI inhibition counter-screen for FBA inhibitors. shares compounds with Mtb FBA inh. inhibition, % at 1 µM. GDH-TPI coupled enzyme counterscreen, fluorescence. 5,600 compounds, 81% hits; in the data active means inhibition above about 10%
GDH-TPI DR: counter-screen for M. tuberculosis FBA inhibitors: GDH-TPI dose response; 170 compounds, 79% hits; GDH-TPI coupled enzyme assay, fluorescence, artifact counterscreen; IC50, µM; shares compounds with Mtb FBA inh
Each line names hits and unclear results; the compound was inactive in the other large screens (follow-up assays come after a bar, where shown). Unless noted, how the calls were made is not given here.

O=C(O)CNS(=O)(=O)c1ccc2c(c1)Cc1cc(S(=O)(=O)NCC(=O)O)ccc1-2	Mtb FBA inh 41 | Mtb FBA confirm inactive | GDH-TPI counter-2 inactive
CC1CNc2ccccc2NC1=O (stereo not drawn)	none (no result: Mtb UGM inh, Rv3671c protease, GDH-TPI counter-1, Mtb betalactam, Mtb FBA inh)
COC(=O)c1ccc(C2C(C#N)=C(C)NC3=C2C(=O)CC(C)(C)C3)cc1 (stereo not drawn)	Mtb FBA inh 75 | Mtb FBA confirm 82 | GDH-TPI counter-2 52
N#Cc1ccc(-c2ccc(OCC(O)CN3CCOCC3)cc2)cc1 (stereo not drawn)	Mtb FBA inh 40 | Mtb FBA confirm inactive | GDH-TPI counter-2 inactive
COc1ccc(-c2c(C(F)(F)F)[nH]n3c(=O)cc(-c4ccccc4)nc23)cc1	Mtb FBA inh 39 | Mtb FBA confirm 88 | GDH-TPI counter-2 84
OC[C@@H]1[C@@H](c2ccccc2)C(c2ccccc2)=NN1c1ccccc1	Mtb FBA inh 49 (no result: Mtb UGM inh, Rv3671c protease, Mtb betalactam) | Mtb FBA confirm 120 | GDH-TPI counter-2 91
COc1ccc(C2CC(c3ccccc3OC(C)=O)=NN2C(C)=O)cc1 (stereo not drawn)	Mtb FBA inh 50 | Mtb FBA confirm 109 | GDH-TPI counter-2 75
Cc1ccc2nc(NC(=O)CSc3ccc4nnc(-c5ccccn5)n4n3)sc2c1	none (no result: Mtb UGM inh, Rv3671c protease, GDH-TPI counter-1, Mtb betalactam, Mtb FBA inh)
O=C(NCCc1ccoc1)c1cncc(Br)c1	none (no result: Mtb UGM inh, Rv3671c protease, GDH-TPI counter-1, Mtb betalactam, Mtb FBA inh)
Nc1ccc2c(S(=O)(=O)O)cccc2c1S(=O)(=O)O	Mtb FBA inh 53 (no result: Mtb UGM inh, Rv3671c protease, Mtb betalactam) | Mtb FBA confirm 76 | GDH-TPI counter-2 81
Cc1cc(N2CCC(N(C)C3CCCC3)CC2)nc2cc(O)ccc12	Mtb FBA inh 28 | Mtb FBA confirm 91 | GDH-TPI counter-2 73
O=C(CSc1n[nH]c(-c2ccncc2)n1)Nc1cccc(Cl)c1	none (no result: Mtb UGM inh, Rv3671c protease, GDH-TPI counter-1, Mtb betalactam, Mtb FBA inh)
Cn1cc(-c2cccc(Cl)c2)cc(C#N)c1=O	Mtb FBA inh 44 | Mtb FBA confirm 62 | GDH-TPI counter-2 42
Cc1cc(N2CCN(c3ccccc3)CC2)nc2ccccc12	none (no result: Mtb betalactam)
CN(CC(=O)Nc1ccc(F)cc1)C(=O)c1cc(-c2ccco2)nc2ccccc12	Mtb FBA inh 30 | Mtb FBA confirm active | GDH-TPI counter-2 active
O=C(COc1ccccc1)Nc1nnc(S(=O)(=O)N2CCCC2)s1	none
O=C(COc1ccc2ccc(=O)oc2c1)N1CCN(c2ccc(F)cc2)CC1	none
Cc1nc(-c2ccccc2)sc1C(=O)Nc1ccc(-c2ccc3nnc(-c4ccncc4)n3n2)cc1	none (no result: Mtb UGM inh, Rv3671c protease, GDH-TPI counter-1, Mtb betalactam, Mtb FBA inh)
Cc1ccc(C2CC(c3ccccc3)=NN2c2ccccc2)o1 (stereo not drawn)	Mtb FBA inh 43 | Mtb FBA confirm inactive | GDH-TPI counter-2 inactive | GDH-TPI DR 1.3
COc1ccc(NC(=O)C2(C)Cc3c(-c4ccc(N(C)C)cc4)ccnc3O2)cc1 (stereo not drawn)	Mtb FBA inh 33 (no result: Mtb UGM inh, SSB-PriA inh, Rv3671c protease, Mtb betalactam) | Mtb FBA confirm 104 | GDH-TPI counter-2 91
Cc1ccc(-c2cc(-c3ccc(C)cc3)[n+](-c3ccc(C(=O)[O-])cc3)c(-c3ccc(C)cc3)c2)cc1	GDH-TPI counter-1 46, Mtb FBA inh 38 (no result: SSB-PriA inh) | Mtb FBA confirm inactive | GDH-TPI counter-2 inactive | GDH-TPI DR 3.8
COn1c(-c2ccccc2)nc2c1CCc1nonc1-2	none
Cc1[nH]n2c(=O)c3c(nc2c1-c1ccccc1)CCC3	Mtb FBA inh 28 | Mtb FBA confirm 131 | GDH-TPI counter-2 97
CCn1c(SCC(=O)Nc2oc(-c3ccccc3)c(-c3ccccc3)c2C#N)nnc1-c1ccco1	none
COc1cc(COc2ccc3c(C)c(CCC(=O)O)c(=O)oc3c2)cc(OC)c1OC	none
Nc1c(S(=O)(=O)c2cccc(Cl)c2)c2nc3ccccc3nc2n1Cc1ccco1	none (no result: Mtb UGM inh, Rv3671c protease, GDH-TPI counter-1, Mtb betalactam, Mtb FBA inh)
CCC1(C(=O)OC)CCc2c(cc(OC)c3ccccc23)C1=O (stereo not drawn)	Mtb FBA inh 28 | Mtb FBA confirm 111 | GDH-TPI counter-2 71
Cc1sc(N=Cc2ccco2)c(C#N)c1C	none (no result: Mtb UGM inh, Rv3671c protease, GDH-TPI counter-1, Mtb betalactam, Mtb FBA inh)
Cc1c(C)c2c(OCC(=O)NCC(C)C)cc3c(c2oc1=O)CCC(C)(C)O3	Mtb FBA inh 57 (no result: Rv3671c protease) | Mtb FBA confirm active | GDH-TPI counter-2 190
